USP10 inh = blocks human USP10 ubiquitin-rhodamine cleavage | actives 1.1% (n = 47,000) | purified USP10, Ub-rhodamine fluorescence, 60 min | inhibition, % at 20 µM | AID 1645856 | Q14694
USP7 inh = blocks human USP7 ubiquitin-rhodamine cleavage; Q93009; purified USP7, Ub-rhodamine cleavage fluorescence; inhibition, % at 20 µM; actives 0.3% (n = 47,000); AID 1645854
USP30 inh = human USP30 deubiquitinase inhibition | actives 5.3% (n = 47,000) | inhibition, % at 25 µM | Q70CQ3 | AID 1645860 | purified USP30, Ub-rhodamine cleavage fluorescence
USP17 block = inhibitors of human USP17 deubiquitinase; A8MUK1; purified USP17, Ub-rhodamine cleavage fluorescence, 3 h; inhibition, % at 50 µM; actives 6.5% (n = 47,000); AID 1645855
Target sequence (A8MUK1 whole entry, looked up): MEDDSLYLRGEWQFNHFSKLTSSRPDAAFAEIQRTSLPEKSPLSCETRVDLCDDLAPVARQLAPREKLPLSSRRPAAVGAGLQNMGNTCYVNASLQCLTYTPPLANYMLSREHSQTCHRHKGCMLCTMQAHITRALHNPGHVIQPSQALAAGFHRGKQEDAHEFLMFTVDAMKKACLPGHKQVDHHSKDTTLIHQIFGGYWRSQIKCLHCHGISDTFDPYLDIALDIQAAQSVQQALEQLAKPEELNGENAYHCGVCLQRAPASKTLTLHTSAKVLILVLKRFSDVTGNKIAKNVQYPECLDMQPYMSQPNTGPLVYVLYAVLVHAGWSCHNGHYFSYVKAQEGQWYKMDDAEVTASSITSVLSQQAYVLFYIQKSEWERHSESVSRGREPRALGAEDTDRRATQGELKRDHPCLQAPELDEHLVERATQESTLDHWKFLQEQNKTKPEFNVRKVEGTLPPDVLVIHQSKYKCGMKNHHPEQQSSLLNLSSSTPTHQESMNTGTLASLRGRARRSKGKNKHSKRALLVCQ
UCHL1 inh = human UCHL1 deubiquitinase inhibition; purified UCHL1, Ub-rhodamine cleavage fluorescence; inhibition, % at 20 µM; actives 0.2% (n = 47,000)
USP8 inh = blocks human USP8 ubiquitin-rhodamine cleavage. AID 1645853. purified USP8, Ub-rhodamine cleavage fluorescence, 30 min. P40818. actives 4.2% (n = 47,000). inhibition, % at 20 µM
* hit, by the source's call; i = inactive; x = no result given. A selection: hits, their analogues and other compounds. The true share with any hit is near 13%. No stated cut-off is given here; in the data, active means inhibition above about 30%; inactive means the rest.

SMILES | USP10 inh | USP7 inh | USP30 inh | USP17 block | UCHL1 inh | USP8 inh
O=C(Nc1cccc(C(F)(F)F)c1)c1ccccc1Cc1ccccc1 | 16 | 11 | 18 | 35* | 9 | 18
O=C1c2ccccc2C(=O)c2c(O)c(O)cc(O)c21 | -3 | 2 | i | -4 | 45* | -13
c1ccc2c(-c3nc(C4CC4)no3)nnc(NCCCN3CCOCC3)c2c1 | 3 | 0 | 36* | 9 | 4 | 20
COc1ccc(-c2cc(C(=O)NC3CCCCCC3)[nH]n2)cc1S(=O)(=O)N(C)C | 0 | 0 | 3 | 51* | 4 | -17
COc1ccccc1NC(=O)c1cc(S(=O)(=O)N2CCCc3ccccc32)ccc1F | -2 | 7 | 11 | 43* | -1 | -2
Cc1ccc(S(=O)(=O)N[C@H]2C[C@H]3CN(C)c4ccccc4CN3C2)cc1 | -7 | -1 | -98 | -40 | -8 | -8
COc1cc(O)c2c(c1C)C(C)(C(C)=O)OC2=O (configuration not stated) | -6 | 2 | -17 | -47 | 1 | -10
COC(=O)c1ccc(N2CCN(C(=O)c3ccccc3)CC2)c(NC(=O)c2cc(OC)c(OC)c(OC)c2)c1 | 2 | 3 | 0 | 9 | 3 | 0
O=C(Cn1cc(C(=O)C(F)(F)F)c2cc(Br)ccc21)N1CCc2ccccc21 | 36* | 5 | -3 | 40* | -2 | 2
Cc1ccccc1Cn1cc(SCC(=O)Nc2ccc3c(c2)OCCO3)c2ccccc21 | 9 | 7 | 35* | 11 | 7 | 12
COc1ccc(-c2c3c(nc4c(C#N)c(C)n(-c5ccccc5)c24)CCC3)cc1 | 3 | 7 | 15 | 17 | 0 | 15
c1ccc(CNc2nn3c(-c4cccnc4)cnc3s2)cc1 | 8 | 0 | 40* | 32* | 1 | -1
CCc1ccccc1NC(=O)c1cc(-c2ccccn2)n[nH]1 | 5 | 7 | 38* | 73* | 5 | 6
O=C(CSc1cc(N2CCCCC2)ncn1)NC1CCCC1 | 2 | -5 | 18 | 6 | 2 | 4
COc1ccc(-c2nc(NC(=O)Cc3ccccc3OC)sc2C)cc1 | -1 | 5 | -9 | 6 | 6 | 5
C=C1CCC[C@]2(C)C[C@H]3OC(=O)C(CN4CCCCC4C)[C@H]3CC12 (some centres not stated) | -1 | -2 | 43* | 0 | -3 | -14
Nc1ncnc2sc(Nc3ccc([N+](=O)[O-])cc3)nc12 | 13 | 20 | 39* | 34* | 7 | 50*
c1ccc(Oc2cccc(CNC3CCCC3)c2)cc1 | 1 | -3 | 16 | 4 | 0 | 15
CC1=C(C(=O)Nc2ccccc2)C(c2cccc(OCc3ccc(F)cc3)c2)n2ncnc2N1 (configuration not stated) | 2 | 0 | 1 | -11 | -4 | -11
O=S(=O)(c1ccc(-c2ccc(Cl)cc2Cl)cc1)C1CCNCC1 | -1 | -4 | 45* | 7 | 2 | -3
CN(Cc1ccc2c(c1)OCO2)C(C(=O)Nc1ccc(F)cc1)c1ccccc1 (configuration not stated) | 9 | 12 | 39* | 13 | 7 | 17
COc1ccccc1CNC(=O)C1CCCN(c2nc3ccsc3c(=O)s2)C1 (configuration not stated) | 3 | 6 | 20 | 57* | 1 | 1
COc1ccc(-n2nnnc2-c2c[nH]c3c(F)cc(F)cc23)cc1 | 8 | 6 | 13 | 5 | 0 | 31*
COc1ccc(S(=O)(=O)Nc2ccc(Nc3ccc(-n4cccn4)nn3)cc2)cc1 | 7 | 8 | 62* | 47* | 5 | -33
Cc1nccn1Cc1nc(-c2ccccc2F)no1 | -2 | 2 | 12 | 13 | 0 | 21
SMILES | USP10 inh | USP7 inh | USP30 inh | USP17 block | UCHL1 inh | USP8 inh
COc1cc2c(cc1OC)[C@H](C)N(CC1C(=O)O[C@@]34[C@H]1CC[C@@H](C)[C@@H]3CC[C@@]1(C)O[C@@H]41)CC2 (some centres not stated) | -8 | -5 | -64 | -2 | -4 | 50*
CCc1noc(-c2c(C)cc(C)n2CC(=O)Nc2ccc(C)cc2C)n1 | -2 | -9 | -66 | -8 | -6 | -17
O=C(c1ccccc1F)N1CCC(Nc2ncnc3c2CCC3)CC1 | 1 | 0 | 1 | -1 | -1 | -1
CCOc1ccccc1N(C(=O)CCCC(=O)Nc1ccccn1)C(C(=O)NC1CCCC1)c1ccc(F)cc1 (configuration not stated) | 0 | -5 | 10 | -8 | 1 | -4
CC1CCN(CC2C(=O)O[C@@]34[C@H]2CC[C@@H](C)[C@@H]3CC[C@@]2(C)O[C@@H]42)CC1 (some centres not stated) | -1 | 2 | 6 | -11 | -3 | 0
O=C(Nc1cc(=O)[nH]c2nc(Cc3ccccc3)nn12)c1ccco1 | -3 | -5 | -242 | -125 | -7 | 48*
CCn1cc2nc(SCC(=O)NC3CCCC3)n(Cc3ccc(C)cc3)c(=O)c2n1 | 0 | 2 | 70* | 63* | 4 | 6
COc1ccc(CNC(=O)CN2C(=O)C3CCCC3=Nc3ccccc32)cc1 (configuration not stated) | 20 | 7 | 33* | 22 | 6 | 83*
CCC1=C(c2ccc(C)cc2)S(=O)(=O)NC1=NCC(=O)NC(C)c1ccccc1 (configuration not stated) | 6 | 4 | 14 | 54* | 2 | 0
O=C1Nc2ccccc2S/C1=C/c1ccccc1 | -2 | -14 | -29 | -15 | 0 | -10
CNC(=O)c1cnn2c(C3CCCCN3C(=O)CC(C)(C)C)ccnc12 (configuration not stated) | 3 | 3 | 19 | 15 | 2 | 19
CC(=O)N1CCCCCC1C1CCN(c2ncnc3sccc23)CC1 (configuration not stated) | -4 | 0 | -24 | -1 | -1 | -18
Cc1cc(=O)n(CC(=O)NCC2CCCO2)c2c1c(C)nn2-c1ccccc1 (configuration not stated) | -3 | -4 | 15 | 5 | 1 | 2
O=C(CCCC(=O)N(c1ccc2c(c1)OCCO2)C(C(=O)NC1CCCCC1)c1ccc(F)cc1)Nc1ccccn1 (configuration not stated) | 40* | 3 | 45* | 34* | 3 | 58*
Cc1cccc(NCc2cc(=O)n3cc(C)ccc3n2)c1 | -1 | 3 | 7 | 46* | 4 | 12
COc1ccc(C2CCNc3ccccc3N2)cc1 (configuration not stated) | -5 | -5 | -151 | -10 | -7 | 37*
COc1ccc(OC)c(NC(=O)c2sc(-c3ccccc3)nc2C)c1 | 17 | -12 | 74* | 51* | 8 | 42*
O=C(Cn1cc2c(n1)CCCCC2)NCc1ccco1 | 2 | -6 | -2 | -3 | 0 | -9
